Results taken from the supplement of paper PMC12340641.
Where a name gives a salt, the structure may show the parent alone.

Each compound was assayed against IKZF1 (dCK*-IKZF1 fusion in HEK293FT) (UniProt Q13422) (assay: inhibition of IKZF1 HTRF signal (DMSO = 0%, pomalidomide 10 uM = 100%); higher = lower IKZF1 protein level). Details: compound concentration: 5 uM, overnight (~20 h).
Method in brief: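 Percent inhibition of IKZF1 signal was calculated per plate with vehicle and a reference degrader as anchors. The anchors were 0% for vehicle and 100% for the degrader, applied to background-subtracted 665/620 nm time-resolved FRET ratios from a commercial HTRF total-IKZF1 kit. Signal came from HEK293FT cells stably expressing an IKZF1 fusion, treated overnight at 37 °C with 5 μM compound in single wells of 384-well plates.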

Chain of IKZF1 (dCK*-IKZF1 fusion in HEK293FT) (Q13422 whole entry, looked up, the tested form may be a part): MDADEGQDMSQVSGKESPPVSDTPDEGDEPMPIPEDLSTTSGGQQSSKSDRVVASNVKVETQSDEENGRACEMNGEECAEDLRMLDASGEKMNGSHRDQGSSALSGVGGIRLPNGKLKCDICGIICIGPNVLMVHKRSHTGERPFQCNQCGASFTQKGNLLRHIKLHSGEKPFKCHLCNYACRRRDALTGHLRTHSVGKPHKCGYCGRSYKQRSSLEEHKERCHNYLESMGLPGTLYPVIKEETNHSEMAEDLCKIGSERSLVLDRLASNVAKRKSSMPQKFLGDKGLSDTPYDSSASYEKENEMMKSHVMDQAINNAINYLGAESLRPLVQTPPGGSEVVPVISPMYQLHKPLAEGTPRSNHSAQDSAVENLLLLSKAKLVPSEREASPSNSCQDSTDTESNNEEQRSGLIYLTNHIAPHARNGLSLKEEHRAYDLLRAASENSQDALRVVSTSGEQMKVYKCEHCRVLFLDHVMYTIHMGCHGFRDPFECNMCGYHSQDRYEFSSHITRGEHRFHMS

Compound	inhibition of IKZF1 HTRF signal [%]
Clc1ccc(C(Cn2ccnc2)OCc2c(Cl)cccc2Cl)c(Cl)c1 (stereo not given) [Isoconazole nitrate (Travogen)]	-10.4
CC[C@]1(O)C[C@H]2CN(CCc3c([nH]c4ccccc34)[C@@](C(=O)OC)(c3cc4c(cc3OC)N(C=O)[C@H]3[C@@](O)(C(=O)OC)[C@H](OC(C)=O)[C@]5(CC)C=CCN6CC[C@]43[C@@H]65)C2)C1 [Vincristine Sulfate]	33.3
CN1CCN(Cc2ccc(-c3cnc4[nH]cc(-c5ccc6[nH]ccc6c5)c4c3)cc2)CC1	-32.6
COc1cccc2c(O)c3c(O)c4c(c(O)c3c(O)c12)=C(O[C@H]1C[C@H](N)[C@H](O)[C@H](C)O1)C[C@](O)(C(=O)CO)C=4 [Doxorubicin HCl]	40.1
COc1cc(NC(=O)c2ccc(-c3ccc(Cl)cc3)o2)cc(OC)c1	-48.3
CCCCC(=O)OCC(=O)[C@]1(O)Cc2c(O)c3c(c(O)c2[C@@H](O[C@H]2C[C@H](NC(=O)C(F)(F)F)[C@H](O)[C@H](C)O2)C1)C(=O)c1c(OC)cccc1C3=O [Valrubicin]	-26.2
Oc1c(I)cc(I)c2cccnc12	-30.6
CN(C)C(=O)C(CCN1CCC(O)(c2ccc(Cl)cc2)CC1)(c1ccccc1)c1ccccc1	-14.4
O=C(Nc1cccc(C(F)(F)F)c1)Nc1ccc(Br)cc1-c1nnn[nH]1	-23.4
COc1ccc(-c2ccc3c(N4CCOC[C@@H]4C)nc(N4CCOC[C@@H]4C)nc3n2)cc1CO	50
CC(=O)[C@@]1(O)C=C(O[C@H]2C[C@H](N)[C@H](O)[C@H](C)O2)c2c(c(O)c3c(O)c4ccccc4c(O)c3c2O)C1 [Idarubicin HCl]	87.1
NC(=O)N1c2ccccc2CC(O)c2ccccc21 (stereo not given) [licarbazepine]	-28.1
CCC(=O)O[C@@H]1CC(=O)O[C@H](C)C/C=C/C=C/[C@H](OC(C)=O)[C@H](C)C[C@H](CC=O)[C@H](O[C@@H]2O[C@H](C)[C@@H](O[C@H]3C[C@@](C)(OC(C)=O)[C@@H](OC(=O)CC)[C@H](C)O3)[C@H](N(C)C)[C@H]2O)[C@H]1OC [Midecamycin Acetate]	-24.1
COc1cccc2c1C(=O)c1c(O)c3c(c(O)c1C2=O)C[C@@](O)(/C(CO)=N/NC(=O)CCCCCN1C(=O)C=CC1=O)C[C@@H]3O[C@H]1C[C@H](N)[C@H](O)[C@H](C)O1 [Aldoxorubicin]	-9
Nc1ccc(S(=O)(=O)Nc2cnc3ccccc3n2)cc1	-31.3
FC(F)(F)c1cc(NC(=S)Nc2ccc(Br)cc2-c2nnn[nH]2)cc(C(F)(F)F)c1	-39
CCc1ccc(OCc2ccccc2C(=O)Nc2ccc3nc(C)cc(N)c3c2)cc1	41.1
O=C(Nc1ccc2[nH]ccc2c1)c1ccccc1	-24.8
CC(=O)[C@]1(O)Cc2c(O)c3c(c(O)c2[C@@H](O[C@H]2C[C@H](N)[C@H](O)[C@H](C)O2)C1)C(=O)c1ccccc1C3=O [Idarubicin HCl]	11.7
COc1ccc(NC(=O)c2ccc(-c3ccc(-c4noc(C)n4)cc3C)cc2)cc1N1CCN(C)CC1	-35.8
O=[N+]([O-])c1ccc(O)c2ncccc12	-23.9
CNCCC(Oc1ccc(C(F)(F)F)cc1)c1ccccc1 (stereo not given) [Fluoxetine HCl]	-26.7
Cc1nnsc1C(=O)Nc1ccc(-n2nc(C(F)(F)F)cc2C(F)(F)F)cc1	-28.9
C=C1CCC2[C@](C)(CO)[C@H](O)CC[C@@]2(C)[C@@H]1C/C=C1/C(=O)OC[C@H]1O (stereo not given in full) [Andrographolide]	0.47
Cc1ccc(S(=O)(=O)c2ccc([N+](=O)[O-])o2)cc1	-48.9
COc1ccc(C2CC(c3c(O)cc(C)oc3=O)=NCCS2)c(OC)c1 (stereo not given)	-11
Oc1cc(O)cc(/C=C/c2ccc(O)c(O)c2)c1 [piceatannol]	6.73
Cc1ncsc1-c1ccc(CNC(=O)[C@@H]2C[C@@H](O)CN2C(=O)[C@@H](NC(=O)COCCOCCOc2ccc(-c3ccc4ncnc(Nc5ccc(OCc6cccc(F)c6)c(Cl)c5)c4c3)cc2)C(C)(C)C)cc1	6.76
O=C1N(c2ccccc2)c2ccccc2C1(Cc1ccncc1)Cc1ccncc1 [linopirdine]	-39.8
CCCCCCCCNC(C)C(O)c1ccc(SC(C)C)cc1 (stereo not given)	-32.8
